# For part of these data: Entries with a potency or affinity are not part of this list. The source made the active and inactive calls.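 Rule for the calls, unless noted: active = calcium signal ratio cut to more than 3 SD under the fully stimulated control mean yet still positive, in both repeats and the primary screen; inactive = the rest.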
# What was measured:
# [1] = test system: TRPC4 beta (transient receptor potential cation channel C4), mouse; experiment: activators of mouse TRPC4 channel, confirmation, cell-based, Fluo4 calcium, HEK293 TRPC4beta/mu-opioid, duplicates, 10 µM (AID 2426;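 active = fluorescence ratio normalized to control raised more than 50% in primary screen plus both repeat runs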); details: Fluo4 calcium fluorescence, at 10 µM; stronger effect = higher value
# [2] = test system: transient receptor potential cation channel C4 beta (TRPC4), mouse; experiment: activators of mouse TRPC4 channel, confirmation, cell-based, second round, Fluo4, HEK293 TRPC4beta/mu-opioid, 1 µM (AID 2461;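 active = primary screen active and over 50% activation in each of two duplicate runs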); details: Fluo4 calcium fluorescence, at 1 µM; stronger effect = higher value
# [3] = test system: TRPC4 (transient receptor potential cation channel C4 beta), mouse; experiment: positive allosteric modulators of mouse TRPC4, confirmation, cell-based, second round, Fluo-4, HEK293 TRPC4beta/mu-opioid, 1 µM (AID 2554;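 active = primary screen hit whose fluorescence ratio, in both repeats, exceeds the weak agonist control mean by 3 SD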); details: DAMGO EC20, Fluo-4 calcium flux, at 1 µM; stronger effect = higher value
# [4] = test system: TRPC4 beta (transient receptor potential cation channel C4), mouse; experiment: positive allosteric modulators of mouse TRPC4, confirmation, cell-based, Fluo-4, HEK293 TRPC4beta/mu-opioid (AID 2555;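 active = primary screen hit whose calcium fluorescence ratio, in both repeats, exceeds the weak agonist control mean by 3 SD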); details: DAMGO EC20, Fluo-4 calcium flux, at 10 µM; stronger effect = higher value
# [5] = target: Short transient receptor potential channel 4 (Mus musculus) (UniProt Q9QUQ5); experiment: inhibitors of mouse TRPC4 channel, confirmation, cell-based, Fluo4, HEK293 TRPC4beta/mu-opioid (AID 2636;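 active = calcium signal cut by more than 3 SD below the full-agonist control yet still positive, in both repeats and the earlier primary screen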); details: DAMGO, Fluo4 calcium flux, at 10 µM; stronger effect = higher value
# [6] = target: Short transient receptor potential channel 4 (Mus musculus) (UniProt Q9QUQ5); experiment: inhibitors of mouse TRPC4 channel, confirmation, cell-based, second round, Fluo4, HEK293 TRPC4beta/mu-opioid, 1 µM (AID 2637); details: Fluo4 calcium flux, DAMGO, at 1 µM; stronger effect = higher value
# [7] = target: Short transient receptor potential channel 4 (Mus musculus) (UniProt Q9QUQ5); experiment: mouse TRPC4 channel activators, dose response, cell-based, HEK293 TRPC4/mu-opioid, Fluo-4 calcium (AID 434937;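 active = primary screen activator hit with a dose response curve and TRPC4 channel activation at any tested dose; inactive = no activation, no dose response, or not a primary hit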)
# [8] = target: Short transient receptor potential channel 4 (Mus musculus) (UniProt Q9QUQ5); experiment: TRPC4 positive allosteric modulators, dose response, cell-based, HEK293 TRPC4/mu-opioid, Fluo-4 calcium, EC20 DAMGO (AID 434941;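 active = earlier screen potentiator hit that boosts the TRPC4 ion channel at some dose, with a dose response; inactive = no potentiation, no dose response, or not a prior hit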;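 note: calcium entry triggered by an EC20 dose of DAMGO at the co-expressed mu-opioid receptor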)
# [9] = target: Short transient receptor potential channel 4 (Mus musculus) (UniProt Q9QUQ5); experiment: mouse TRPC4 channel inhibitors, dose response, cell-based, HEK293 TRPC4/mu-opioid, Fluo-4 calcium (AID 434942;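 active = primary screen inhibitor hit that blocks the TRPC4 channel at some tested dose, yielding a dose curve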)
# [10] = target: Short transient receptor potential channel 6 (Mus musculus) (UniProt Q61143); experiment: inhibition of mouse TRPC6 channel, confirmation, selectivity assay for TRPC4 inhibitor project, cell-based, HEK293, membrane potential dye, duplicate (AID 434948;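 active = active in primary screen and both duplicates, each dropping signal beyond three positive-control SD with fluorescence still positive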); details: HEK293 TRPC6, membrane potential dye fluorescence, at 10 µM, stimulated with maximal-effect acetylcholine; stronger effect = higher value
# [11] = target: Short transient receptor potential channel 6 (Mus musculus) (UniProt Q61143); experiment: activation of mouse TRPC6 channel, confirmation, selectivity assay for TRPC4 activator project, cell-based, HEK293, membrane potential dye, duplicate (AID 434950;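 active = membrane potential signal rise above negative control mean plus 3 SD in both duplicates, also active in the earlier TRPC4 screen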); details: HEK293 TRPC6, membrane potential fluorescence, at 10 µM; stronger effect = higher value
# [12] = target: Short transient receptor potential channel 6 (Mus musculus) (UniProt Q61143); experiment: TRPC6 potentiation by TRPC4 potentiator hits, confirmation, selectivity assay for TRPC4 potentiator project, HEK293 cells, membrane potential dye, duplicate (AID 434952;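 active = compound raising the membrane signal above positive-control mean plus 3 SD in both repeats, and a primary screen hit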); details: HEK293 TRPC6, membrane potential dye fluorescence, at 10 µM, maximal acetylcholine added after compound; stronger effect = higher value
# [13] = target: Short transient receptor potential channel 4 (Mus musculus) (UniProt Q9QUQ5); experiment: calcium flux activators in TRPC4/5HT1a cells, counter-screen for TRPC4 activator project, cell-based, second counter screen, HEK293 TRPC4/5HT1a, Fluo-4 (AID 434977;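 active = calcium signal rise above buffer-control mean plus 5 SD in both duplicates, and also a hit in the primary screen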); details: Fluo-4 calcium flux, at 10 µM; stronger effect = higher value
# [14] = calcium flux inhibitors in TRPC4/5HT1a cells, confirmation, counter-screen for TRPC4 inhibitor project, cell-based, second counter screen, HEK293 TRPC4/5HT1a, Fluo-4 (AID 434978;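 active = primary screen active whose calcium signal fell more than 3 SD beyond the full-serotonin control mean in both duplicate plates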;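 for outcome: serotonin given first at submaximal then at maximal dose after compound preincubation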); details: Fluo-4 calcium flux, at 10 µM, serotonin added to trigger calcium flux; stronger effect = higher value
# [15] = test system: TRPC4 (mouse), co-expressed with 5HT1a in HEK293; experiment: calcium flux potentiators in TRPC4/5HT1a cells, confirmation, counter-screen for TRPC4 potentiator project, cell-based, second counter screen, HEK293 TRPC4/5HT1a, Fluo-4 (AID 434979;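 active = signal rise over 3 SD above mean of control wells given weak agonist, in both repeats and first screen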); details: Fluo-4 calcium flux, at 10 µM, serotonin added at its EC20 dose; stronger effect = higher value
# [16] = calcium flux activation in mu-opioid HEK293 cells, confirmation, counter-screen for TRPC4 activator project, cell-based, HEK293 mu-opioid receptor line (AID 449723;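 active = hit in primary screen, with calcium signal over 5 SD above buffer well mean in both duplicates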;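 note: counter screen cells carry the mu-opioid receptor alone and lack TRPC4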); details: Fluo-4 calcium fluorescence, at 10 µM; stronger effect = higher value
# [17] = calcium flux enhancement in mu-opioid HEK293 cells, confirmation, counter-screen for TRPC4 allosteric potentiator project, cell-based, HEK293 mu-opioid receptor line (AID 449724;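 active = calcium signal rise more than 3 SD above the low-dose agonist control mean, in both duplicate plates and the primary screen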); details: Fluo-4 calcium flux, at 10 µM, compound added before EC20 DAMGO stimulus; stronger effect = higher value
# Sequence of Short transient receptor potential channel 6 (Mus musculus) (Q61143 whole entry, looked up): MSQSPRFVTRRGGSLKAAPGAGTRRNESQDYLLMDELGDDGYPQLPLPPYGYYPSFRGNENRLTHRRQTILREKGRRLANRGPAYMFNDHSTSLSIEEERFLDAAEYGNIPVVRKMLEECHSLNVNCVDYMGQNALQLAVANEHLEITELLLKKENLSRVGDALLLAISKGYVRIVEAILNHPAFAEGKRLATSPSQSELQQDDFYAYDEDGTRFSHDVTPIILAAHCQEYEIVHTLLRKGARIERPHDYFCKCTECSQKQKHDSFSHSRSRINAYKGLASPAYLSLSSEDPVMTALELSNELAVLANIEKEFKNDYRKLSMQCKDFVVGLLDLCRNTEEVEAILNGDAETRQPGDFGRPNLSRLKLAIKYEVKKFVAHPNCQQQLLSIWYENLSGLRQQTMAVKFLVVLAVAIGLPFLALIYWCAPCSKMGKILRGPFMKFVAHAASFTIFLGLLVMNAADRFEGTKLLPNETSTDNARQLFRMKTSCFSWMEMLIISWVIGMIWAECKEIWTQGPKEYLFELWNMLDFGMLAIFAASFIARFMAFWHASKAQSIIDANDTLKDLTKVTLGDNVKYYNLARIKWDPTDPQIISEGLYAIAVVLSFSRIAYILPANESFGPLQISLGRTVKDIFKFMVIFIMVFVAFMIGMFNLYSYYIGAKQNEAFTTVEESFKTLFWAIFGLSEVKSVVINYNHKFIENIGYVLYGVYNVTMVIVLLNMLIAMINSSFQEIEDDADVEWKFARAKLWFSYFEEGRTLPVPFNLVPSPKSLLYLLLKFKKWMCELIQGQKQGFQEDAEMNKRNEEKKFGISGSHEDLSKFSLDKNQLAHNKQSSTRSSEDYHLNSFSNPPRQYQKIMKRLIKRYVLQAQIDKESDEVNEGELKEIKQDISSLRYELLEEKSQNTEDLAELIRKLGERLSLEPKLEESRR
# Sequence of Short transient receptor potential channel 4 (Mus musculus) (Q9QUQ5 whole entry, looked up): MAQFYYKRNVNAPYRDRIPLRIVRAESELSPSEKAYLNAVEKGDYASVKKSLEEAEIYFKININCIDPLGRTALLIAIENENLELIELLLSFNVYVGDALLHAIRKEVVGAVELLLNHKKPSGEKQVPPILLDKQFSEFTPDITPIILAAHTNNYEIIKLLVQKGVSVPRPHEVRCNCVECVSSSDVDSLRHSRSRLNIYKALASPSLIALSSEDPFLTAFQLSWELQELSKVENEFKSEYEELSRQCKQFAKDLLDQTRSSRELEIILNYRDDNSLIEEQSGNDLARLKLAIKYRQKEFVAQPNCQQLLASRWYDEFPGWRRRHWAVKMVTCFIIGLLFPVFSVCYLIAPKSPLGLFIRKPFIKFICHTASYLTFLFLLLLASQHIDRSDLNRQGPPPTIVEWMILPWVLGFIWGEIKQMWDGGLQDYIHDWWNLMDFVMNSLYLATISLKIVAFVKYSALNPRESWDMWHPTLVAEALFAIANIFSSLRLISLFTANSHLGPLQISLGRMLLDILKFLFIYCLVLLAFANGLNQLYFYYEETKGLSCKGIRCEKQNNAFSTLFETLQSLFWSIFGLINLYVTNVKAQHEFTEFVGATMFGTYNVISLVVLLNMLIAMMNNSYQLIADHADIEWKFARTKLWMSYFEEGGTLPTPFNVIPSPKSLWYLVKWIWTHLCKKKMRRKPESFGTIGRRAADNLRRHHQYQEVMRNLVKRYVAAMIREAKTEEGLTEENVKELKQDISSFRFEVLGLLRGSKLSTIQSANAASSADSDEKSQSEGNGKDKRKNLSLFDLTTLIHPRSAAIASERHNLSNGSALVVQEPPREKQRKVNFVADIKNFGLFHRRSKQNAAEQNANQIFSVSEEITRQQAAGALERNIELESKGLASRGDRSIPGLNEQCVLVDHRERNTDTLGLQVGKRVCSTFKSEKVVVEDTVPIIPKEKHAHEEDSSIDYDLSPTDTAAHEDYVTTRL
structure (smiles),measurement,setting,value
CC1=C(C(=O)NCCN2CCN(C)CC2)C2(CCC(C)CC2)OC1=O (stereo not given),outcome,[1],inactive
same,outcome,[2],inactive
same,outcome,[3],inactive
same,outcome,[4],inactive
same,outcome,[5],inactive
same,outcome,[6],inactive
same,outcome,[7],inactive
same,outcome,[8],inactive
same,outcome,[9],inactive
same,outcome,[10],inactive
same,outcome,[11],inactive
same,outcome,[12],inactive
same,outcome,[13],inactive
same,outcome,[14],inactive
same,outcome,[15],inactive
same,outcome,[16],inactive
same,outcome,[17],inactive
CCCN1Cc2cccc(C(=O)N3CCN(c4cc(Cl)ccc4C)CC3)c2C1=O,outcome,[1],inactive
same,outcome,[2],inactive
same,outcome,[3],inactive
same,potentiation,[4],81% (active)
same,outcome,[5],inactive
same,outcome,[6],inactive
same,outcome,[7],inactive
same,outcome,[8],inactive
same,outcome,[9],inactive
same,outcome,[10],inactive
same,outcome,[11],inactive
same,outcome,[12],inactive
same,outcome,[13],inactive
same,outcome,[14],inactive
same,potentiation,[15],49.8% (active)
same,outcome,[16],inactive
same,outcome,[17],inactive
Cc1cc(C)nc(Nc2nc(=O)c3ccccc3s2)n1,outcome,[1],inactive
same,outcome,[2],inactive
same,potentiation,[3],10% (active)
same,potentiation,[4],82% (active)
same,outcome,[5],inactive
same,outcome,[6],inactive
same,outcome,[7],inactive
same,outcome,[8],inactive
same,outcome,[9],inactive
same,outcome,[10],inactive
same,outcome,[11],inactive
same,outcome,[12],inactive
same,outcome,[13],inactive
same,outcome,[14],inactive
same,potentiation,[15],81.3% (active)
same,outcome,[16],inactive
same,outcome,[17],inactive
O=C(Cc1cn(Cc2cccc(Cl)c2)c2ccccc12)N1CCCC1,outcome,[1],inactive
same,outcome,[2],inactive
same,outcome,[3],inactive
same,potentiation,[4],10% (active)
same,outcome,[5],inactive
same,outcome,[6],inactive
same,outcome,[7],inactive
same,outcome,[8],inactive
same,outcome,[9],inactive
same,outcome,[10],inactive
same,outcome,[11],inactive
same,outcome,[12],inactive
same,outcome,[13],inactive
same,outcome,[14],inactive
same,potentiation,[15],29.2% (active)
same,outcome,[16],inactive
same,outcome,[17],inactive
O=S(=O)(NCC1NCCc2ccccc21)c1ccccc1 (stereo not given),outcome,[1],inactive
same,outcome,[2],inactive
same,outcome,[3],inactive
same,outcome,[4],inactive
same,outcome,[5],inactive
same,outcome,[6],inactive
same,outcome,[7],inactive
same,outcome,[8],inactive
same,outcome,[9],inactive
same,outcome,[10],inactive
same,outcome,[11],inactive
same,outcome,[12],inactive
same,outcome,[13],inactive
same,outcome,[14],inactive
same,outcome,[15],inactive
same,outcome,[16],inactive
same,outcome,[17],inactive
O=C(NCCCN1CCOCC1)C1CCN(S(=O)(=O)c2c(Cl)cccc2Cl)CC1,outcome,[1],inactive
same,outcome,[2],inactive
same,outcome,[3],inactive
same,outcome,[4],inactive
same,outcome,[5],inactive
same,outcome,[6],inactive
same,outcome,[7],inactive
same,outcome,[8],inactive
same,outcome,[9],inactive
same,outcome,[10],inactive
same,outcome,[11],inactive
same,outcome,[12],inactive
same,outcome,[13],inactive
same,outcome,[14],inactive
same,outcome,[15],inactive
same,outcome,[16],inactive
same,outcome,[17],inactive
CCOC(=O)C1=C(NC(=S)NC(=O)c2ccccc2)c2ccccc2CC1(C)C,outcome,[1],inactive
same,outcome,[2],inactive
same,outcome,[3],inactive
same,potentiation,[4],12% (active)
same,outcome,[5],inactive
same,outcome,[6],inactive
same,outcome,[7],inactive
same,outcome,[8],inactive
same,outcome,[9],inactive
same,outcome,[10],inactive
same,outcome,[11],inactive
same,outcome,[12],inactive
same,outcome,[13],inactive
same,outcome,[14],inactive
same,potentiation,[15],27.1% (active)
same,outcome,[16],inactive
same,outcome,[17],inactive
CN1CCN(NC(=O)c2cccc(Br)c2)CC1,outcome,[1],inactive
same,outcome,[2],inactive
same,potentiation,[3],8% (active)
same,potentiation,[4],18% (active)
same,outcome,[5],inactive
same,outcome,[6],inactive
same,outcome,[7],inactive
same,outcome,[8],inactive
same,outcome,[9],inactive
same,outcome,[10],inactive
same,outcome,[11],inactive
same,outcome,[12],inactive
same,outcome,[13],inactive
same,outcome,[14],inactive
same,potentiation,[15],21.8% (active)
same,outcome,[16],inactive
same,outcome,[17],inactive
COc1ccc(C2C(O)C(c3c[nH]c4ccccc34)=NN2C(=O)CCl)cc1 (stereo not given),outcome,[1],inactive
same,outcome,[2],inactive
same,outcome,[3],inactive
same,potentiation,[4],36% (active)
same,outcome,[5],inactive
same,outcome,[6],inactive
same,outcome,[7],inactive
same,outcome,[8],inactive
same,outcome,[9],inactive
same,outcome,[10],inactive
same,outcome,[11],inactive
same,outcome,[12],inactive
same,outcome,[13],inactive
same,outcome,[14],inactive
same,potentiation,[15],28.9% (active)
same,outcome,[16],inactive
same,outcome,[17],inactive
Cc1c(CCOC(=O)c2ccccc2)sc[n+]1CC(=O)c1ccc(Br)cc1,outcome,[1],inactive
same,outcome,[2],inactive
same,outcome,[3],inactive
same,outcome,[4],inactive
same,outcome,[5],inactive
same,outcome,[6],inactive
same,outcome,[7],inactive
same,outcome,[8],inactive
same,outcome,[9],inactive
same,outcome,[10],inactive
same,outcome,[11],inactive
same,outcome,[12],inactive
same,outcome,[13],inactive
same,outcome,[14],inactive
same,outcome,[15],inactive
same,outcome,[16],inactive
same,outcome,[17],inactive
C=CCn1c(SCC(=O)c2ccc(NS(=O)(=O)c3ccccc3)cc2)nnc1-c1cccs1,outcome,[1],inactive
same,outcome,[2],inactive
same,outcome,[3],inactive
same,outcome,[4],inactive
same,outcome,[5],inactive
same,outcome,[6],inactive
same,outcome,[7],inactive
same,outcome,[8],inactive
same,outcome,[9],inactive
same,outcome,[10],inactive
same,outcome,[11],inactive
same,outcome,[12],inactive
same,outcome,[13],inactive
same,outcome,[14],inactive
same,potentiation,[15],14% (active)
same,outcome,[16],inactive
same,outcome,[17],inactive
CCN1CCN(c2ccc(S(=O)(=O)N3CCCCC3)cc2NC(=O)c2cccc(OC(F)F)c2)CC1,outcome,[1],inactive
same,outcome,[2],inactive
same,potentiation,[3],7% (active)
same,potentiation,[4],18% (active)
same,outcome,[5],inactive
same,outcome,[6],inactive
same,outcome,[7],inactive
same,outcome,[8],inactive
same,outcome,[9],inactive
same,outcome,[10],inactive
same,outcome,[11],inactive
same,outcome,[12],inactive
same,outcome,[13],inactive
same,outcome,[14],inactive
same,potentiation,[15],15.6% (active)
same,outcome,[16],inactive
same,outcome,[17],inactive
Cc1cc(NC(=O)CSCC(=O)Nc2ccc(Cl)c(C(F)(F)F)c2)no1,outcome,[1],inactive
same,outcome,[2],inactive
same,outcome,[3],inactive
same,outcome,[4],inactive
same,inhibition,[5],71% (active)
same,outcome,[6],inactive
same,outcome,[7],inactive
same,outcome,[8],inactive
same,outcome,[9],inactive
same,outcome,[10],inactive
same,outcome,[11],inactive
same,outcome,[12],inactive
same,outcome,[13],inactive
same,inhibition,[14],35.2% (active)
same,outcome,[15],inactive
same,outcome,[16],inactive
same,outcome,[17],inactive
COc1ccccc1CC(=O)N1CCN(S(=O)(=O)c2ccccc2)CC1,outcome,[1],inactive
same,outcome,[2],inactive
same,outcome,[3],inactive
same,potentiation,[4],24% (active)
same,outcome,[5],inactive
same,outcome,[6],inactive
same,outcome,[7],inactive
same,outcome,[8],inactive
same,outcome,[9],inactive
same,outcome,[10],inactive
same,outcome,[11],inactive
same,outcome,[12],inactive
same,outcome,[13],inactive
same,outcome,[14],inactive
same,potentiation,[15],44.4% (active)
same,outcome,[16],inactive
same,outcome,[17],inactive
Cc1cc(NC(=O)CCN2CCN(Cc3ccccc3)CC2)ccc1Br,outcome,[1],inactive
same,outcome,[2],inactive
same,potentiation,[3],18% (active)
same,outcome,[4],inactive
same,outcome,[5],inactive
same,outcome,[6],inactive
same,outcome,[7],inactive
same,outcome,[8],inactive
same,outcome,[9],inactive
same,outcome,[10],inactive
same,outcome,[11],inactive
same,outcome,[12],inactive
same,outcome,[13],inactive
same,outcome,[14],inactive
same,outcome,[15],inactive
same,outcome,[16],inactive
same,outcome,[17],inactive

# Reference: PubChem BioAssay
